High-throughput results deposited in PubChem BioAssay by The Scripps Research Institute Molecular Screening Center.
Rows were chosen to be rich in hits. Some 3.3% of all compounds tested hit in one or more screens of this group.
PRMT1 FP inh: PRMT1 (human) inhibition, primary screen; Q99873; inhibition, % at 2.79 µM; recombinant PRMT1, activity-based probe fluorescence polarization; actives 1.3% (n = 370,000);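 active means inhibition above about 21% made by adding two undisclosed values, limit read from the data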
NOD2 RIPK2 PPI: inhibitors of human NOD2-RIPK2 interaction | O43353 | CHO BLA complementation NOD2-RIPK2, CCF4 ratio | inhibition, % at 4.98 µM | actives 0.38% (n = 360,000) | AID 624267; in the data active means inhibition above about 21%;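 further: 0% = vehicle only and 100% = reference blocker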
Target sequence (O43353 whole entry, looked up): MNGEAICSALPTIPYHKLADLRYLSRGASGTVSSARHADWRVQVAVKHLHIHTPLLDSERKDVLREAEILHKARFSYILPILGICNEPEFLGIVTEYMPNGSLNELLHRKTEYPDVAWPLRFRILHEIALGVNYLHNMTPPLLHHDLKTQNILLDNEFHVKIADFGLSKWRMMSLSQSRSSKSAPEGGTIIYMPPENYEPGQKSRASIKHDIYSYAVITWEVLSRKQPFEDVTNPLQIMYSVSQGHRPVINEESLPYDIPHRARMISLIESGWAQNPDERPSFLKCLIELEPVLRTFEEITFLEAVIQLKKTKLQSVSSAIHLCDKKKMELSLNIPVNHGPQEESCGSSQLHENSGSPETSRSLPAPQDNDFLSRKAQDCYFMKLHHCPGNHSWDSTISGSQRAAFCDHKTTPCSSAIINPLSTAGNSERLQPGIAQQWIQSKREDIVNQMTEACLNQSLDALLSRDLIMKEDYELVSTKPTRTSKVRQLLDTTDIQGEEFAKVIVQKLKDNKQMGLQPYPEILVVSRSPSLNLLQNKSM
ABHD5 PLIN5 PPI: blocks binding of human ABHD5 to perilipin-5. AID 602281. actives 0.78% (n = 360,000). Split G. princeps luciferase complementation, luminescence, 4 h. inhibition, % at 4 µM;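 active means inhibition above the mean inhibition across every tested compound plus 3 SD, cut at about 22% in these data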;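 further: 0% = DMSO only wells and the 100% control is not disclosed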
rCAG binder-1: molecules binding r(CAG) RNA repeats; inhibition, % at 3 µM; r(CAG) RNA repeat, TO-PRO-1 dye displacement fluorescence; actives 1.3% (n = 370,000);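 active means inhibition above the plate cutoff, the mean of all test compounds on that plate plus 3 SD, cut at about 35% in these data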;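 further: 0% = DMSO alone and 100% = 100 µM mitoxantrone as full dye displacement; higher means more dye released from RNA so lower well fluorescence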
TLR4-MyD88 BLA: blocks binding of human TLR4 to MyD88. O00206+Q99836. HeLa CL3-4 TLR4/MyD88 BLA complementation, FRET ratio. inhibition, % at 8.4 µM. actives 0.18% (n = 200,000); in the data active means inhibition above about 25%;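 further: 0% = vehicle and 100% = reference inhibitor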
TLR9-MyD88 block: inhibitors of human TLR9-MyD88 binding; inhibition, % at 4.98 µM; CHO BLA complementation TLR9-MyD88, CCF4 FRET ratio; Q9NR96+Q99836; actives 0.21% (n = 340,000); AID 504734;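 active means inhibition above the mean over all tested compounds plus 3 SD, cut at about 21% in these data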;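 further: 0% = DMSO only wells and 100% = clavulanate BLA inhibitor control wells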
rCAG binder conf: r(CAG) RNA repeat binding, confirmation | shares compounds with rCAG binder-1 | TO-PRO-1 dye displacement fluorescence | inhibition, % at 3 µM | actives 70% (n = 4,300) | AID 652065;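 active means inhibition above a per-plate cutoff, the mean inhibition of sample wells plus 3 SD, cut at about 35% in these data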;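 further: loss of TO-PRO-1 fluorescence as compound displaces dye from 1x1 AA loop RNA; 0% = DMSO only wells and 100% = 100 µM mitoxantrone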
dCAG dye counter: DNA CAG dye complex inhibition counter-screen. actives 94% (n = 4,300). inhibition, % at 3 µM. shares compounds with rCAG binder-1. d(CAG) DNA oligo TO-PRO-1 dye displacement, fluorescence;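 active means inhibition above its plate's cutoff, the mean test-well inhibition plus 3 SD, cut at about 4.8% in these data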;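 further: 0% = DNA dye mix with DMSO and 100% = 100 µM mitoxantrone; hits displace the dye from DNA and so lower well fluorescence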
dCAG dye DR: counter-screen for rCAG binders: inhibitors of DNA CAG TO-PRO-1 complex. shares compounds with rCAG binder-1. DNA CAG/GTC duplex TO-PRO-1 dye displacement fluorescence. IC50, µM. actives 20% (n = 250). AID 686960; in the data active means IC50 below about 10 µM
dCAG DNA bind: counter-screen for rCAG binders: DNA CAG TO-PRO-1 complex inhibitors, late stage; shares compounds with rCAG binder-1; d(CAG) DNA duplex TO-PRO-1 dye displacement, fluorescence; IC50, µM; actives 80% (n = 30); AID 720649
rCAG binder-2: r(CAG) repeat RNA binding, TO-PRO-1 displacement; shares compounds with rCAG binder-1; r(CAG) RNA TO-PRO-1 dye displacement, fluorescence; IC50, µM; actives 100% (n = 30); AID 720651
An asterisk follows results filed as active; i = inactive; x = no result given. Unless noted, how the calls were made is not given here.

SMILES | PRMT1 FP inh | NOD2 RIPK2 PPI | ABHD5 PLIN5 PPI | rCAG binder-1 | TLR4-MyD88 BLA | TLR9-MyD88 block | rCAG binder conf | dCAG dye counter | others
O=C(O)c1ccc(N/N=C/c2cc3ccccc3nc2Cl)cc1 | 4 | -1 | 0 | 12 | x | 3 | x | x
COC(C(=O)N/N=C(\C)c1ccc(C(C)(C)C)cc1)c1ccccc1 (centres undefined) | -2 | -2 | -1 | -4 | x | -3 | x | x
Cc1ccc(Nc2nc(N)c3ccccc3n2)cc1C | -1 | 0 | 0 | 9 | x | 0 | x | x
Cc1c(CC(=O)O)c(=O)oc2cc(OCc3ccc(Br)cc3)ccc12 | 2 | -12 | 3 | 40* | x | -12 | 47* | 9.7* | dCAG dye DR=>30
CC(=O)c1c(C)oc2ccc(N(C(C)=O)S(=O)(=O)c3cccc([N+](=O)[O-])c3)cc12 | 2 | 0 | 1 | 5 | 8 | -3 | x | x
Cc1ccc(/C=N/Nc2ccc(C(=O)O)cc2)s1 | -1 | 0 | -2 | 24 | -11 | -2 | x | x
CCN(C(=O)CSc1nc2cc(C(=O)O)ccc2c(=O)n1Cc1ccccc1)c1ccccc1 | -1 | -19 | 2 | 38* | x | 11 | 53* | 16*
O=C(COc1ccc2c(c1)oc(=O)c1ccccc12)N[C@@H](Cc1c[nH]c2ccccc12)C(=O)O | 7 | 2 | -3 | 51* | x | 9 | 54* | 18*
O=C(Nc1ccc(Cl)c(Cl)c1)Nc1nccs1 | 1 | 7 | -5 | 62* | x | 5 | 17 | 22*
CCC(NC(=O)CCc1c(C)c2cc3c(-c4ccccc4)coc3cc2oc1=O)C(=O)O (centres undefined) | 2 | -1 | -4 | 37* | x | 3 | 42* | 9.4*
CCc1ccc(NC(=O)CN(c2ccc(OC)cc2)S(=O)(=O)c2c(C)[nH]c(=O)[nH]c2=O)cc1 | -3 | 3 | 0 | 40* | x | 3 | 25 | 4
O=C(O)CCCCCNC(=O)Cn1nnc2ccccc2c1=O | -2 | -11 | 8 | 19 | x | -7 | x | x
O=C1CC(c2ccco2)CC2=C1C=Nc1ccccc1N2 (centres undefined) | 7 | -2 | 8 | 4 | -12 | 2 | x | x
CCC(=O)c1ccc(OCc2ccc(C(=O)c3ccccc3)cc2)cc1 | 0 | 2 | -2 | 0 | 3 | 0 | x | x
Nc1[nH]c(C(=O)c2ccccc2)c(-c2ccccn2)c1C(=O)c1c[nH]c2ccccc12 | 1 | x | x | 8 | x | x | x | x
CC(=O)c1sc(-c2ccccc2)cc1NS(=O)(=O)c1ccccc1 | 0 | -12 | 4 | 83* | x | x | 11 | 2
COc1ccc2c(c1)C(=O)N(CCc1ccc(S(=O)(=O)NC(=O)NC3CCCCC3)cc1)C(=O)C2(C)C | 2 | -11 | 4 | 38* | x | 2 | 53* | 15*
Cc1cc(NS(=O)(=O)c2ccc(NC(=O)/C=C/c3c(F)cccc3Cl)cc2)nc(C)n1 | -3 | -6 | -1 | 43* | x | -12 | 30 | 8.7*
Cc1ccc(Oc2ncnc(N)c2[N+](=O)[O-])cc1C | -3 | -6 | -2 | -2 | -14 | 4 | x | x
O=C(COCC(=O)N/N=C/c1ccccc1F)N/N=C/c1ccccc1F | 2 | -9 | -6 | -4 | 2 | 13 | x | x
CC(=O)c1sc(N/N=C\c2c(O)ccc3ccccc23)nc1C | 0 | -10 | -12 | 52* | x | 4 | 60* | 29*
O=C(N/N=C1/CCSC1)c1cc(Br)ccc1O | 1 | -10 | -2 | 41* | -8 | 6 | 16 | 7.3*
CC(=O)c1ccc(OCc2c(-c3ccccc3)nnn2CC(=O)NS(=O)(=O)c2ccc(C)cc2)cc1 | -2 | 1 | 13 | 48* | x | x | 60* | 15*
O=c1[nH]c(/C=C/c2ccccc2F)nc2ccccc12 | 3 | 1 | 0 | 2 | x | 0 | x | x
COc1ccc(-c2cc(C(=O)NNC(=S)NC(=O)c3c(-c4ccccc4)noc3C)[nH]n2)cc1 | 2 | 1 | -2 | 70* | -16 | 2 | 75* | 33* | dCAG dye DR=i;dCAG DNA bind=i;rCAG binder-2=0.99*
SMILES | PRMT1 FP inh | NOD2 RIPK2 PPI | ABHD5 PLIN5 PPI | rCAG binder-1 | TLR4-MyD88 BLA | TLR9-MyD88 block | rCAG binder conf | dCAG dye counter | others
Cc1ccc(S(=O)(=O)Oc2ccccc2/C=C2/SC(=O)NC2=O)cc1 | 4 | 7 | -2 | 44* | x | -3 | 36* | 7.0*
O=[N+]([O-])c1ccccc1-c1ccc(C(=S)N2CCCCC2)o1 | 3 | -9 | -22 | 3 | x | 5 | x | x
CCc1ccc([C@H]2C(C(=O)O)=C[C@@H](CC)N2S(=O)(=O)c2ccc(C)cc2)cc1 | 0 | 5 | -6 | 21 | x | 0 | x | x
Cc1cc(F)ccc1S(=O)(=O)Nc1ccccc1C(=O)Nc1ccc2[nH]c(=O)[nH]c2c1 | 1 | -6 | 7 | 61* | -1 | -9 | 63* | 26*
O=C(CC1Sc2ncnn2C1=O)Nc1ccc(Cl)cc1 (centres undefined) | 9 | x | x | 3 | 8 | x | x | x
Cn1c(NC(=O)c2ccccc2)nc(Cc2ccccc2)c1Cc1ccccc1 | -11 | x | x | 0 | x | x | x | x
Cc1cccc(S(=O)(=O)Nc2nc3ccccc3nc2NCc2ccco2)c1 | 1 | 0 | 1 | 44* | 9 | -10 | 32 | 7.3*
O=S(=O)(Nc1ncnc2c1oc1ccccc12)c1ccc(Cl)s1 | 1 | -7 | -2 | 36* | x | 3 | 17 | 3
CCN=C1S/C(=C\c2ccc(O)c(OCC)c2)C(=O)N1CC | -1 | -3 | -9 | 10 | -5 | -2 | x | x
O=C(O)/C=C/c1cn(-c2ccccc2)nc1-c1cc2ccccc2o1 | 4 | -8 | -3 | 67* | x | -2 | 73* | 26* | dCAG dye DR=i
O=C(O)CCn1cc(/C=C2\NC(=S)N(c3ccccc3)C2=O)c(-c2ccc(Br)cc2)n1 | 6 | 4 | -1 | 41* | 0 | 3 | 39* | 9.4*
